One assay has as its target CD27. The experiment in a line: pooled miR-30 sensor sort-seq; sequence = guide strand. The conditions noted are these: shRNA.
The sequence TAAAATCGGAGCTGCACAGGGA displayed a sensor-assay potency score (higher = more potent) of 0.114. Still for that read-out and setting: as for AAGGATGCGAATAAAATCGGAG, the figure is -0.423. Same read-out and setting: as for ATCTATATTTCCTTCGTTGATG, the figure is -1.32; as for TTGATCTATATTTCCTTCGTTG, -0.282. In turn, TTTTCGGTAATCCTCCTGGATG came in with a sensor-assay potency score (higher = more potent) of -1.32. On to TTTCCTTCGTTGATGGAGGAAC, for which the sensor-assay potency score (higher = more potent) was -0.814.

For another assay, the target named is CD300E. Described as above. As to conditions: shRNA.
The sequence ACTGTCTGAATTTTGCACCAGT returned a sensor-assay potency score (higher = more potent) of -0.28. Sequence ATCATCTTCATTGAGGTTCTGC registered a sensor-assay potency score (higher = more potent) of 0.407.

TTGTACATGCTCTCATACTGAC yielded a sensor-assay potency score (higher = more potent) of -0.406. ATGACGTGTCGTACTGTCCTCG: the sensor-assay potency score (higher = more potent) was -0.632. On the same count and under the same terms, with TGGTCTCTGATGGACACGCGGC the figure was -1.67; with TTGGGGTTGTAATTGCTGGGGA, -0.0469. The sequence ATACTGACACCACACTGTCAGA displayed a sensor-assay potency score (higher = more potent) of -1.71. Still for that read-out and setting: with TTTGGGTCAACACCTCCCCGGT the figure was -1.29; with TGAATTTTGGGTCAACACCTCC, -1.03. Same read-out and setting: as for TCACATGACGTGTCGTACTGTC, the figure is 0.205; as for TTTTGGGTCAACACCTCCCCGG, -0.887. As to TTGGTCTCCACAATGCTCTCAC, the sensor-assay potency score (higher = more potent) was 0.408.

The next assay deals with CD300LG. The description is as above. The conditions noted are these: shRNA.
TCTGTGTTAGACACCTACGTGC came in with a sensor-assay potency score (higher = more potent) of 0.23.

The sequence TTCTACTTTTCTCTCTAGCCAC gave a sensor-assay potency score (higher = more potent) of -0.61. Still for that read-out and setting: as for TTGGTGTCGCAGACAGAGCAGA, the figure is -1.29. The sequence TTCCCTGTAGGTGCACTGCAGG registered a sensor-assay potency score (higher = more potent) of -0.985. Still for that read-out and setting: with TTCCTGCACCAGTACTTCCGGT the figure was -1.16. The same measure, in the same setting: as for TTCTTCTTCTGCATAGATGGTG, the figure is -0.287; as for TCTTCTTCTGCATAGATGGTGC, -0.808.

TATCCCTGCAATGTGCACCTGA returned a sensor-assay potency score (higher = more potent) of 0.23. In turn, TCTTCTGCATAGATGGTGCCAG registered a sensor-assay potency score (higher = more potent) of -0.529. Same read-out and setting: as for TAGATGGTGCCAGAGCAGCGAG, the figure is -1.7; as for TCCTGCACCAGTACTTCCGGTG, -1.28. The same measure, in the same setting: with TTTTCTTCATCATTTTTCCAAA the figure was -1.26.

A further assay deals with CD320. The assay is described as above. As to conditions: shRNA.
Consider TTCCGGGAGGATCTCATTGGTT, for which the sensor-assay potency score (higher = more potent) was -1.44. For the sequence TTCTGTTCTGACAGCAGCAGGG, the sensor-assay potency score (higher = more potent) is -0.457. For the sequence TCATCGCTGCCATCGCTGCAGT, the sensor-assay potency score (higher = more potent) was -1.32. Still for that read-out and setting: with TCTCATTGGTTCCACAGCCGAG the figure was -1.57; with TCGCTGCAGTCCAAGTCCCTGT, -1.39; with TCCACAGCCGAGCTCGTCGCTG, -1.78. ATGCAGTCATCGCTCAGCGTGC returned a sensor-assay potency score (higher = more potent) of -1.64.

The sequence TTGCACTGAGCACCGCAGCAGC returned a sensor-assay potency score (higher = more potent) of -1.06. TAGTCCGAGGCCGAGCAGCAGC had a sensor-assay potency score (higher = more potent) of -1.57. AATGCAGTCATCGCTCAGCGTG: the sensor-assay potency score (higher = more potent) is -1.16.
Further: reference of the scale not given here.
